Screening results deposited in PubChem BioAssay by ICCB-Longwood Screening Facility, Harvard Medical School.
The entries come from a sample that favours hits as a whole.
S aureus helic: blocks Staphylococcus aureus DNA helicase; purified S. aureus helicase, fluorescence unwinding assay; AID 485395; 120,000 compounds, 0.05% hits; inhibition, % (no concentration beside the values); in the data active = inhibition above about 25%, passing the limit was not always enough;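 also: 0% = mean of negative control wells and 100% = mean of positive control wells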
Sa growth 42C: inhibitors of Staphylococcus aureus growth at 42 °C; S. aureus RN4220 growth, OD600, 20 h; hits give low values; relative growth, % (concentration not given with the values); 170,000 compounds, 0.53% hits;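 active = relative growth at most 50% at the other temperature and 20+ points below 30 °C, or under 10% at both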
* = called active by the depositor; / = not tested or not shown; ! = a repeat was not active.

SMILES	S aureus helic	Sa growth 42C
Cc1nn2c(-c3ccccc3)cc(-c3ccccc3)nc2c1-c1ccc(Cl)cc1	/	110
NC1=CC(=O)c2ccccc2C1=O	-5	0.6*
Cc1ccc(Oc2ncccc2C(=O)n2ccc(-c3cccs3)n2)cc1	-5	88
N=C1/C(=C/c2ccc(SC3CCCCC3)o2)C(=O)N=C2SC=CN12	-15	8.4*
O=C1CN(CCc2ccccc2)CC(=O)N1CCc1ccccc1	9	96
Cc1c(C(=O)Oc2cccc3cccnc23)oc2ccccc12	3	97
Cc1cc2c(CCl)cc(=O)oc2cc1C(C)C	-5	92
N#C/C(=C/c1ccc(-c2cc(C(=O)O)ccc2Cl)o1)C(=O)NCCc1c[nH]c2ccccc12	20	9.7*
CC(C)(C)Sc1ccc(C(=O)O)s1	8	91
COc1ccccc1CCC(=O)NCc1ccccc1	-9	97
COc1c(N2C[C@@H]3CCCN[C@@H]3C2)c(F)cc2c(=O)c(C(=O)O)cn(C3CC3)c12	/	-0.9*
CCOCCCn1c(C)c(C)c(C#N)c1N	-45	93
CSCc1nnc(NC(=O)c2ccc(S(=O)(=O)N(C)Cc3ccccc3)cc2)o1	6	2.4*
Cc1oc2c(c1C(=O)NCCC(C)C)C(=O)c1ccccc1C2=O	-6	17
CCOC(=O)c1oc2ccccc2c1CO	10	-0.7*
CCN(CC)S(=O)(=O)c1cc(C(=O)Oc2ccc3c(c2)OCO3)ccc1C	13	44*
CCN1CCN(C(=O)NC(C(=O)N[C@@H]2C(=O)N3[C@@H]2SC(C)(C)[C@@H]3C(=O)O)c2ccccc2)C(=O)C1=O (stereo not given in full)	/	-0.3*
O=C1N=c2ccccc2=C1N=Nc1c(O)[nH]c2ccccc12	-23	38
CCC[C@@H]1C[C@@H](C(=O)N[C@@H]([C@H]2O[C@H](SC)[C@H](O)[C@@H](O)[C@H]2O)[C@@H](C)O)N(C)C1	/	0.0*
CCCCNC(=O)C1CCN(Cc2cccc(OC)c2O)CC1	-5	100
N#CCCN/N=C/c1ccc(-c2ccc(SC(F)F)cc2)o1	-11	48*
CNC(=S)Nc1cccc(C(F)(F)F)c1	11	114
O=C(Nc1nc2ccc3ccccc3c2s1)c1ccccc1Cl	2	/
Cc1ccc(CN(C)Cc2cc(=O)oc3cc4c(cc23)CCC4)o1	7	71
CCOC(=O)c1ccc(NC(=O)CSc2cn(C)c3ccccc23)cc1	-11	/
SMILES	S aureus helic	Sa growth 42C
O=C1c2ccccc2C(=O)c2c1oc1c3c(ccc21)OCN(CCC1=CCCCC1)C3	6	7.0*
COc1cccc(C(=O)Nc2c(C(=O)Nc3ccccc3F)oc3ccccc23)c1OC	8	105
O=C(Nc1nnc(-c2ccc(Cl)cc2)o1)C1CC1	6	2.6*
c1ccc(Nc2nc3nonc3nc2Nc2ccccc2)cc1	-8	-1.6*
Cc1ccc(C(=O)O)cc1-n1c(C)ccc1C	2	86
CN1C(=O)/C(=C\C(=O)c2cccs2)c2ccccc21	-11	2.9*
Cc1ccc(N(c2ccc(C)cc2)c2cccnc2)cc1	7	5.5*
O=C(NCCc1ccccc1)c1sc(=S)n2c1[nH]c(=O)c1ccccc12	8	93
Cc1ccc(O)cc1	/	90
CCc1nnc(NC(=O)c2ccc(S(=O)(=O)N(C)C)cc2)o1	0	79
CCc1nnc(NC(=O)c2ccc(S(=O)(=O)N3CC(C)CC(C)C3)cc2)o1 (stereo not given)	6	9.0*
O=c1c2ccccc2nc2ccc(NC3CCCCC3)nn12	13	96
COCC(C)n1c(C)cc(C(=O)COC(=O)c2cc(-c3ccco3)nc3ccccc23)c1C (stereo not given)	8	104
C=CCN1C(=O)S/C(=C/c2ccc(OC)c(OCC)c2)C1=O	3	108
Cc1ccc(NCc2c(C#N)c3ccccc3n2C)cc1	11	138
CCNC(=O)Nc1nc2ccccc2s1	-15	115
COc1ccc(C=NCC2(c3ccccc3)CCCC2)c(OC)c1	-2	95
C#CCNC(C)c1ccccc1 (stereo not given)	16	89
CC(=O)Nc1nonc1NC(C)=O	3	100
Oc1cccc(CC(F)(F)F)c1	-21	93
CN(C)c1nc(C(F)(F)F)cs1	3	97
COc1ccccc1C(CC(=O)N1CCCC1)c1ccc2c(c1)OCO2 (stereo not given)	1	92
COc1ccc(/C=C(\C#N)c2cccs2)cc1	-12	47*
COc1ccc(-c2nnc(NC(=O)C3CC3)o2)cc1	1	78
N#Cc1c(N)c(C#N)c(=S)n(CC2CCCO2)c1N (stereo not given)	2	83
SMILES	S aureus helic	Sa growth 42C
O=C(NC1CCCC1)C1CCN(C(=O)c2cc3sccc3n2Cc2ccc(F)cc2)CC1	-2	99
CCOC(=O)c1cn2c3c(c(F)c(F)cc3c1=O)OCC2C (stereo not given)	-14	101
COCC(C)NC(=O)c1ccc(OC(C)=O)cc1 (stereo not given)	-1	94
Cc1ccc(/C(C#N)=C\c2cccs2)cc1	8	93
COc1c2ccoc2nc2c(OC)c(OC3OC(C)C(O)C(O)C3O)ccc12 (stereo not given)	14	90
O=C(Cc1ccc(F)cc1)N1CCC(c2nc3c(nnn3Cc3ccc(Cl)cc3)c(=O)[nH]2)CC1	/	6.4*
CCc1nnc(NC(=O)c2nc(S(=O)(=O)Cc3ccc(C)cc3)ncc2Cl)s1	/	11
COc1cc(CN(C)C(=O)C2CCN(C(C)=O)CC2)ccc1OCc1ccccc1	-9	84
CCCN(CCC)C(=O)c1cc2c(=O)n3ccccc3nc2s1	-1	89
CCC(=O)Nc1nc(-c2ccc3c(c2)CCN3C(C)=O)cs1	-1	106
NC[C@H]1O[C@H](OC2[C@@H](N)C[C@@H](N)[C@H](O[C@H]3O[C@H](CO)[C@@H](O)[C@H](N)[C@H]3O)[C@H]2O)[C@H](O)[C@@H](O)[C@@H]1O (stereo not given in full)	/	99
Cc1ccc(-c2csc(NC(=O)C(C)C)n2)cc1	10	110
CC(C)(C)C(=O)/C(C#N)=C/Nc1cccc2nsnc12	13	97
COc1cc(Cc2cnc(N)nc2N)cc(OC)c1OC	/	-1.0*
CCCCSc1nc2c(c(C(F)(F)F)c1C#N)CCC2	9	109
CC(=O)Oc1coc2ccc3c(C)cc(=O)oc3c12	16	98
Cn1cc(/C(N)=N/O)c(=O)n(Cc2ccccc2)c1=O	/	73
CN=C1SC(CC(=O)NCc2ccccc2)C(=O)N1/N=C/c1c(C)nn(Cc2ccccc2)c1C (stereo not given)	-2	90
CC(=O)OCC1=C(C(=O)O)N2C(=O)[C@@H](NC(=O)CSc3ccncc3)[C@H]2SC1	/	-0.3*
N#C/C(=C/c1ccc(Br)o1)c1ccc(C(=O)O)cc1	1	124
Fc1ccc(Nc2nc3nonc3nc2Nc2cccc(C(F)(F)F)c2)cc1	/	-1.0*
O=C(O)CCCC(=O)Nc1ccccc1-c1ccccc1	/	96
Cc1ccc(O)c(C(=O)CC(=O)c2cccs2)c1	-8	6.4*
C[N+](C)(CCOc1ccccc1)Cc1ccccc1	/	92
Cc1ccc(N=Cc2ccc3ncccc3c2)c(F)c1	-7	118
Cc1ccc(S(=O)(=O)/N=C2/C=C(Sc3ncn[nH]3)C(=O)c3ccccc32)cc1	23	2.1*
O=S(=O)(c1ccc2oc(=S)n(CN3CCOCC3)c2c1)N1CCOCC1	10	105
COc1cccc2c1CCN(Cc1cccc(C)c1)C2=O	-2	5.1*
